# Assay outcomes (PubChem)
# This excerpt belongs to a sample that is enriched for hits.
# IDE exosite FP = insulin-degrading enzyme (human) exo-site inhibition; P14735; purified IDE, FL-6b probe fluorescence polarization; stronger effect = lower value; z-score at 20 µM; 17,000 compounds, 6.3% hits; AID 1259349;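 active = z-score of -3 or lower, meaning strong loss of probe binding signal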;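 also: His-tagged human IDE residues 42-1019 made in E. coli with 30 nM FL-6b probe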
# Target sequence (P14735 42-1019 limits assumed): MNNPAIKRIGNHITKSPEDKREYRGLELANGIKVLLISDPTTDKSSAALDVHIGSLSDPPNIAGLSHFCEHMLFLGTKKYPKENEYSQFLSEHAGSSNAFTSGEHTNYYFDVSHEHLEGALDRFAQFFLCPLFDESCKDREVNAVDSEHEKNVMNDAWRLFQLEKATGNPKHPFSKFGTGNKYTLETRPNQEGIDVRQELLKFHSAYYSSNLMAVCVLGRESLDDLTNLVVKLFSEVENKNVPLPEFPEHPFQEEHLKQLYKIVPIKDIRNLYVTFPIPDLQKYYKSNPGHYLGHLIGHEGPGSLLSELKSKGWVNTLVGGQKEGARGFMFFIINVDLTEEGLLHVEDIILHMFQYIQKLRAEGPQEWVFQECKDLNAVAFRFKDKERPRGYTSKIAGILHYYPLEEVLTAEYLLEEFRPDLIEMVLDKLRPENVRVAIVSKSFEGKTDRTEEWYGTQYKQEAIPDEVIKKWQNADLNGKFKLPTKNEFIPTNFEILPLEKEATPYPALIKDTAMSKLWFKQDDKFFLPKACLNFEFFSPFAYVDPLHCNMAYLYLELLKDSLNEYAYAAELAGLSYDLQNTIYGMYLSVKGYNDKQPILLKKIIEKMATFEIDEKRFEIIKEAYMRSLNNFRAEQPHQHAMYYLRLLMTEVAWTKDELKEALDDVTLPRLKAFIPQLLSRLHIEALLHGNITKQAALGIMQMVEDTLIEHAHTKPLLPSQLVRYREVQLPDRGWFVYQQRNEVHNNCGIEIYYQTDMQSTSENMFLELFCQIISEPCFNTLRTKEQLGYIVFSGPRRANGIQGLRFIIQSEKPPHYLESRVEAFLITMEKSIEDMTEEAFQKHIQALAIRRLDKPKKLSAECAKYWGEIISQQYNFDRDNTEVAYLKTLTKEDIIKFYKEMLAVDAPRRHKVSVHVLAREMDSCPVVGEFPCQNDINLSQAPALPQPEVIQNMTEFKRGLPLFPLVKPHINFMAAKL
# Numbers stand for hits; . = inactive.
SMILES,IDE exosite FP
O=C(CN1CCOCC1)N1CCCCN2[C@H](CO)[C@@H](c3ccc(/C=C/c4ccccc4)cc3)[C@@H]2C1,-3.73
CCC(=O)N1[C@H](CO)[C@@H](c2ccccc2)[C@@H]1CN(C)C(=O)CN1CCOCC1,.
O=C(C[C@H]1CC[C@@H]2[C@H](COC[C@H](O)CN2Cc2ccc(F)cc2)O1)NCCc1ccccc1,.
CO[C@@H](CN(C)C(=O)Nc1ccc(Cl)cc1)[C@@H](C)CN(Cc1ccccc1Cl)[C@@H](C)CO,.
COc1ccccc1-c1ccccc1[C@@H]1[C@H](C#N)N(C(=O)CN(C)C)[C@H]1CO,.
CN(C)C(=O)c1ccc(-c2ccc(C3[C@@H]4CN(Cc5nccs5)C[C@H]3N4)cc2)cc1 (stereo partly specified),.
Cc1ccc(S(=O)(=O)N2C[C@@H]3N[C@H](C2)C3c2ccc(-c3ccncc3)cc2)cc1 (stereo partly specified),.
O=C(Nc1ccccc1F)N1CC(=O)N2[C@@H](CO)[C@@H](c3ccc(C#CC4CC4)cc3)[C@@H]2C1,.
COc1ccc2c3c([nH]c2c1)[C@H](CO)N(Cc1ccc(Cl)cc1)CC31CN(S(C)(=O)=O)C1,.
Cc1cccc(-c2ccc([C@@H]3[C@@H](CO)N4C(=O)CN(C(=O)c5ccccc5)C[C@@H]34)cc2)c1,-5.24
COc1cccc(-c2ccc([C@@H]3[C@H]4CN(C(=O)c5ccc(F)cc5)CCCCN4[C@H]3CO)cc2)c1,.
O=C(Cc1ccccc1)N1CC(=O)N2[C@H](C1)[C@@H](c1ccc(C3=CCCC3)cc1)[C@@H]2CO,.
O=C(CN1CCOCC1)N1CCCCN2[C@H](CO)[C@H](c3ccc(Br)cc3)[C@@H]2C1,.
Cc1cccc(-c2ccc([C@@H]3[C@@H](CO)N4CCCCN(S(=O)(=O)c5cccc(C)c5)C[C@@H]34)cc2)c1,-9.77
CCCNC(=O)N1CCC2(CC1)CN(C(=O)CC1CC1)[C@@H](CO)c1c2c2ccc(OC)cc2n1C,.
COc1ccccc1-c1ccc([C@@H]2[C@H](CO)N(CC3CC3)C23CN(S(C)(=O)=O)C3)cc1,.
COc1cccc(C#Cc2ccc([C@H]3[C@@H](CO)N4C(=O)CN(C(C)=O)C[C@@H]34)cc2)c1,-5.05
C[C@@H]1CCn2cc(nn2)COC[C@H](c2ccccc2)NC1=O,.
CN(C)C(=O)c1cccc(-c2ccc([C@@H]3[C@H]4CN(C(=O)C5CCC5)CCCCN4[C@H]3CO)cc2)c1,.
COc1ccccc1-c1ccc(C2[C@H]3CNC[C@@H]2N3Cc2cc(-c3ccccc3)on2)cc1 (stereo partly specified),.
COc1cccc(-c2ccc([C@@H]3[C@H]4CN(C(=O)NC(C)C)CCCCN4[C@H]3CO)cc2)c1,-8
C[C@H]1CN([C@@H](C)CO)C(=O)c2ccccc2-c2ccccc2CO[C@@H]1CN(C)S(=O)(=O)c1cccs1,.
CCC(=O)N1CCCCN2[C@H](CO)[C@H](c3ccc(C#Cc4cccnc4)cc3)[C@@H]2C1,-10
O=S(=O)(c1ccc(F)cc1)N1CCCCN2[C@H](C1)[C@H](c1ccc(-c3ccccc3)cc1)[C@@H]2CO,.
COc1ccc(-c2ccc([C@H]3[C@H]4CN(C(=O)Cc5ccccn5)CC(=O)N4[C@H]3CO)cc2)cc1,.
SMILES,IDE exosite FP
O=C(c1ccncc1)N1CC(=O)N2[C@@H](CO)[C@H](c3ccc(/C=C/c4ccccc4)cc3)[C@@H]2C1,-16
O=C(c1ccncc1)N1CC(=O)N2[C@H](C1)[C@H](c1ccc(/C=C/c3ccccc3)cc1)[C@@H]2CO,.
CN(C[C@@H]1N[C@H](CO)[C@@H]1c1ccc(C2=CCCC2)cc1)S(C)(=O)=O,.
O=C(C[C@@H]1CC[C@H]2[C@@H](COC[C@@H](O)CN2C(=O)Nc2ccc(F)cc2)O1)NC1CCC1,.
CC(=O)N1[C@@H]2c3ccc(-c4cncnc4)c(=O)n3C[C@@H]2[C@@H](CO)[C@@H]1C(=O)NCc1ccccc1Cl,.
Cc1ccccc1-c1ccc([C@H]2[C@@H](CO)N3CCCCN(S(=O)(=O)c4ccc(F)cc4)C[C@H]23)cc1,.
C[C@@H]1CN([C@@H](C)CO)C(=O)c2c(c3ccccc3n2C)-c2ccccc2CO[C@H]1CN(C)C(=O)NC1CCCCC1,.
CCCC(=O)Nc1ccc2c(c1)OC[C@@H](C)NC[C@@H](C)[C@@H](OC)CN(C)C2=O,.
CN1CCCCN2[C@@H](CO)[C@@H](c3ccc(C#Cc4ccccc4F)cc3)[C@@H]2C1,-5
CCC(=O)NC[C@H]1[C@@H](c2ccccc2)[C@H](CO)N1C(=O)C1CCC1,.
CN(C)CC#Cc1ccc([C@@H]2[C@@H](CO)N3C(=O)CN(C(=O)c4cccc(F)c4)C[C@@H]23)cc1,.
CC(=O)N1[C@@H](CO)[C@@H](c2ccccc2)[C@@H]1CN(CC1CCC1)C(=O)CN(C)C,.
Cc1ccc(S(=O)(=O)N2C[C@@H]3N[C@H](C2)C3c2ccc(/C=C/c3ccccc3)cc2)cc1 (stereo partly specified),.
O=S(=O)(c1cccc(Cl)c1)N1[C@@H]2CNC[C@H]1C2c1ccc(-c2cccnc2)cc1 (stereo partly specified),.
O=C(C[C@@H]1C[C@@H]2c3cc(NC(=O)Nc4ccccc4)ccc3O[C@@H]2[C@@H](CO)O1)NCc1ccccc1,.
Cc1cccc(-c2ccc([C@H]3[C@@H](CO)N4C(=O)CN(C(=O)c5cccnc5)C[C@@H]34)cc2)c1,-8.59
COc1cccc(-c2ccc([C@H]3[C@@H](C#N)N(C(=O)c4ccccn4)[C@H]3CO)cc2)c1,-3.8
CCCNC(=O)N(C)C[C@H]1[C@H](c2ccccc2)[C@@H](CO)N1C(=O)c1ccccc1,.
COc1cccc(C#Cc2ccc([C@@H]3[C@@H](CO)N4C(=O)CN(C(C)=O)C[C@H]34)cc2)c1,.
CCC(=O)NC[C@@H]1[C@H](c2ccc(C3=CCCC3)cc2)[C@H](CO)N1C(=O)C1CC1,.
Cc1cccc(-c2ccc([C@@H]3[C@@H](CO)N4CCCCN(S(=O)(=O)c5ccccc5C)C[C@H]34)cc2)c1,.
CO[C@@H]1CC[C@@H]2CCOc3c(C#N)cccc3C(=O)N(C)C[C@@H](OC)[C@@H](C)C(=O)N(C)C[C@@H]1O2,.
CN(C)CC(=O)N1[C@H](CO)[C@H](c2ccc(/C=C/c3ccccc3)cc2)[C@@H]1C#N,.
COc1ccc2c3c([nH]c2c1)[C@H](CO)N(C(=O)Nc1ccc(F)cc1)CC31CCN(C(=O)Cc2ccncc2)CC1,.
CC(C)[C@@H]1C(=O)N[C@H](c2cccc(Cl)c2)CC=CC[C@@H](C)Oc2ccccc2C(=O)N1C (mixture of isomers),.
SMILES,IDE exosite FP
O=C(C1CC1)N1CC(=O)N2[C@H](CO)[C@H](c3ccc(-c4cccnc4)cc3)[C@H]2C1,.
O=C(NC1CCCC1)N1CCCCN2[C@H](C1)[C@@H](c1ccc(-c3cccnc3)cc1)[C@@H]2CO,.
COc1ccccc1-c1ccc([C@H]2[C@@H](CO)N(C(=O)C3CCC3)[C@H]2C#N)cc1,.
C/C=C/c1ccc([C@H]2[C@H]3CN(C(=O)c4ccncc4)CC(=O)N3[C@H]2CO)cc1,.
O=C(Nc1ccccc1F)N1CCCCN2[C@H](CO)[C@@H](c3ccc(C#Cc4cccnc4)cc3)[C@H]2C1,.
O=C(Cc1ccccn1)N1CC2(C1)[C@H](c1ccccc1)[C@H](CO)N2C(=O)c1ccncc1,-4.47
CS(=O)(=O)N1CCCCN2[C@H](CO)[C@H](c3ccc(Br)cc3)[C@@H]2C1,.
